Source: the supplement of paper PMC10849652
Targets with a hit are over-represented here; the source holds about 7,900 in all. About 0.6% of all pairs of compound and target were hits.

Compound: COc1cc2ncnc(Nc3ccc(F)c(Cl)c3)c2cc1OCCCN1CCOCC1 [gefitinib]
Assay: log2 fold change, soluble protein after heating vs DMSO (PISA); higher = thermal stabilisation; K562 cells, 10 uM, 30 min; active = over 0.2 and 3.5 SD of the protein, either way, in both replicates (recomputed)
Outline: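 K562 cells (2×10^6 cells/mL) were treated with 10 μM compound for 30 min, and aliquots were heated for 3 min over 48°C-58°C. Pooled aliquots were extracted in PBS with 0.5% NP-40 at 4°C, and the supernatant after 21,000xg for 90 min was measured by TMTpro 16plex LC-MS/MS with channel sums equalised. Reported thermal stability, relative to control samples and from duplicates, is a log2 fold change.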

Sequence of UniProt Q9Y3D6 (Q9Y3D6 whole entry, looked up): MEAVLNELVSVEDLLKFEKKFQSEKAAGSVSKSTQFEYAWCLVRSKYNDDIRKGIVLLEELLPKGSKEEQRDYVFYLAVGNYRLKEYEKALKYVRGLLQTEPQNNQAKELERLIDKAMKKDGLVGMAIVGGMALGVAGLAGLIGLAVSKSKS
Sequence of UniProt P40939 (P40939 whole entry, looked up): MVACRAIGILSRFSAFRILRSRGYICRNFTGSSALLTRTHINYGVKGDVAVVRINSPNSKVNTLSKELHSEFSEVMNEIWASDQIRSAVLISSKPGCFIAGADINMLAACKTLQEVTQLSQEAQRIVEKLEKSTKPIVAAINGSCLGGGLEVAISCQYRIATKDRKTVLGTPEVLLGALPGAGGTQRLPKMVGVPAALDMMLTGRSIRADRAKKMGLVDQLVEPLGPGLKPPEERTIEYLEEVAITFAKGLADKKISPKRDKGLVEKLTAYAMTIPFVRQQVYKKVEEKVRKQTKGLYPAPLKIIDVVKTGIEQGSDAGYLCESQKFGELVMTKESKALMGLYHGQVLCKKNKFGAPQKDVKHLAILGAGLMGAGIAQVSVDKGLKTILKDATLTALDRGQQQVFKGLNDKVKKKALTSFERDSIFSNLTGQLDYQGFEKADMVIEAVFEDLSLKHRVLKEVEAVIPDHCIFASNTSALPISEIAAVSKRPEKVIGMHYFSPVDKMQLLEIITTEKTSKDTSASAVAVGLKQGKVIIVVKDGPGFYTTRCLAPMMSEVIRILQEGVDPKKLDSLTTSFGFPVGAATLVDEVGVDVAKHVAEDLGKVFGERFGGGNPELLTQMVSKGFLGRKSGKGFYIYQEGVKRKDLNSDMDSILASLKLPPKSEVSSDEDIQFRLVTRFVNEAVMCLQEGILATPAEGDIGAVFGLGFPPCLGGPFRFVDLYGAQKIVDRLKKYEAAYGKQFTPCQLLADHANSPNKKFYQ
Sequence of UniProt Q9H4A6 (Q9H4A6 whole entry, looked up): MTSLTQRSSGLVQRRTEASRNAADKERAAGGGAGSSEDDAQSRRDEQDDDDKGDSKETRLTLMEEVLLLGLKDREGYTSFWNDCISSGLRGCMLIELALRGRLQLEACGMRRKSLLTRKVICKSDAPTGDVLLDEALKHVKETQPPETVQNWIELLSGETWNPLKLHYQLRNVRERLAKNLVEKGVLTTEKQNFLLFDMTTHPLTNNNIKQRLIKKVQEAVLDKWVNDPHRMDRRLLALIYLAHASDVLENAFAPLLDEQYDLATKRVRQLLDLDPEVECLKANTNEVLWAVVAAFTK
Sequence of UniProt O14526 (O14526 whole entry, looked up): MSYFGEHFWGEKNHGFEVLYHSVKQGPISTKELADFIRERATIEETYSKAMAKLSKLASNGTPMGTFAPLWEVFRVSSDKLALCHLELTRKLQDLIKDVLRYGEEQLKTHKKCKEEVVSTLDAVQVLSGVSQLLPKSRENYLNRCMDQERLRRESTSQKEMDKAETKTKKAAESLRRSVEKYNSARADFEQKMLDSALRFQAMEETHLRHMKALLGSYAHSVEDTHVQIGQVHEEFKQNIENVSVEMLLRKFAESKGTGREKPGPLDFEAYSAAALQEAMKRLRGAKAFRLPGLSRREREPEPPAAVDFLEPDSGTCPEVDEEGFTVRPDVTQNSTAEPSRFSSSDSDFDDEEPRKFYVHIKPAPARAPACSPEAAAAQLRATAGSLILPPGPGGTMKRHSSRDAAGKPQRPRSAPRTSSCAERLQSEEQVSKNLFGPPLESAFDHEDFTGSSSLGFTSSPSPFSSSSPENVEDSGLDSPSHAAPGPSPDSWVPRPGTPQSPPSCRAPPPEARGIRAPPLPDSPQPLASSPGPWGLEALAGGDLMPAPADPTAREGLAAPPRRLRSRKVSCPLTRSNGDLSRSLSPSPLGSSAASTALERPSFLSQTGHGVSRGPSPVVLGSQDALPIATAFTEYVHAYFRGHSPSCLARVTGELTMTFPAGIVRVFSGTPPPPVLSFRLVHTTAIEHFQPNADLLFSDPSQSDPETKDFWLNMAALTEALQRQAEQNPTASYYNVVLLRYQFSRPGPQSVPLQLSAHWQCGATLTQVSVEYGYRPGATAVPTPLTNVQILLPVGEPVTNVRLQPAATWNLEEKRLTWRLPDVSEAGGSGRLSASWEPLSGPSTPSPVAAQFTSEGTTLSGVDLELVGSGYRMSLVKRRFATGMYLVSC
Sequence of UniProt P49448 (P49448 whole entry, looked up): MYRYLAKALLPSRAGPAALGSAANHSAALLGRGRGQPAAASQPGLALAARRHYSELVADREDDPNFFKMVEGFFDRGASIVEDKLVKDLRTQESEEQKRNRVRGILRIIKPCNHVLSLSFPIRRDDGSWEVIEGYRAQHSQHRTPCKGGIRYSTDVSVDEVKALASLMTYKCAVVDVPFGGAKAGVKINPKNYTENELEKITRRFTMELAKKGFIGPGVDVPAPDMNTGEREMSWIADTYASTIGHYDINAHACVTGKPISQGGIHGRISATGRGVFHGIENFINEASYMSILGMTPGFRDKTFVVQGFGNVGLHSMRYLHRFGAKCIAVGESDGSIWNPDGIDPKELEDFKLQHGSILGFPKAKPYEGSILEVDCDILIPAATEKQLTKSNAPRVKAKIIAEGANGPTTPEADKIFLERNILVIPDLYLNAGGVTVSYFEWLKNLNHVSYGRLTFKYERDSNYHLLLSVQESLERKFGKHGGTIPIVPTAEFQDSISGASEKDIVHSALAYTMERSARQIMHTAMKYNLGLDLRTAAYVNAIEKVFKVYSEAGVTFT
Sequence of UniProt P22087 (P22087 whole entry, looked up): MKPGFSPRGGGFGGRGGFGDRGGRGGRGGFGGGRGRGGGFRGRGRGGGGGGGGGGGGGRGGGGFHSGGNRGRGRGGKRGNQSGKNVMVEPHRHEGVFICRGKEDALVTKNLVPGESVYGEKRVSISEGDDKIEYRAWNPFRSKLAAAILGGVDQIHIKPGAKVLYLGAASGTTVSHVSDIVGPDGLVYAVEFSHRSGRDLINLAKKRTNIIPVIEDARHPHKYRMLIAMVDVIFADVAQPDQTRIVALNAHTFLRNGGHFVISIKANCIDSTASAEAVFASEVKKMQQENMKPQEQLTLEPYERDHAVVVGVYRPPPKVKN
Sequence of UniProt Q9HCG7 (Q9HCG7 whole entry, looked up): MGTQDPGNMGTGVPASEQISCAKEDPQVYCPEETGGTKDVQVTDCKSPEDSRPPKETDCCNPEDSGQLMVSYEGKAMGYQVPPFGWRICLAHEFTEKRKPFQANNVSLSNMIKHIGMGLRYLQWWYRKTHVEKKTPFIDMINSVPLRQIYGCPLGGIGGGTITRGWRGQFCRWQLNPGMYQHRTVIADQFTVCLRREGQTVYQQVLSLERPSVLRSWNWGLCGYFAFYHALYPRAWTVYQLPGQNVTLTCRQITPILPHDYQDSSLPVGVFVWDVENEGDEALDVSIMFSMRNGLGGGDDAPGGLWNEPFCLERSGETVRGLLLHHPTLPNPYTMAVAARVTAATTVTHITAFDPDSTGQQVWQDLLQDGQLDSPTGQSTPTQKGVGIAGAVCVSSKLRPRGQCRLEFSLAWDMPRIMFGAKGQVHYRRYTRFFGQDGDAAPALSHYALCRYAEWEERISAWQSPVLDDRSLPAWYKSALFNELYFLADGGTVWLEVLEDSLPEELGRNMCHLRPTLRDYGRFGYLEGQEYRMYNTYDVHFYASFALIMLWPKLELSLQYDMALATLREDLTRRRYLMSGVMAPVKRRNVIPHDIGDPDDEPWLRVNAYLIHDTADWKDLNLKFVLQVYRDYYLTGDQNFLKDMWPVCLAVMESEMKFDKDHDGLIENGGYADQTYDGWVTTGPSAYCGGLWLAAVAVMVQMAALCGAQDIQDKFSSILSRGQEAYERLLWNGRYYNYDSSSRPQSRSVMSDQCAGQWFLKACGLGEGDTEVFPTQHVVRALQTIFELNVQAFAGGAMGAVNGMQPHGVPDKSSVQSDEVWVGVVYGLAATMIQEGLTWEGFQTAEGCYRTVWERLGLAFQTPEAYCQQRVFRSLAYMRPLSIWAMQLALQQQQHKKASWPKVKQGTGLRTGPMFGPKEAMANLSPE
Sequence of UniProt Q03014 (Q03014 whole entry, looked up): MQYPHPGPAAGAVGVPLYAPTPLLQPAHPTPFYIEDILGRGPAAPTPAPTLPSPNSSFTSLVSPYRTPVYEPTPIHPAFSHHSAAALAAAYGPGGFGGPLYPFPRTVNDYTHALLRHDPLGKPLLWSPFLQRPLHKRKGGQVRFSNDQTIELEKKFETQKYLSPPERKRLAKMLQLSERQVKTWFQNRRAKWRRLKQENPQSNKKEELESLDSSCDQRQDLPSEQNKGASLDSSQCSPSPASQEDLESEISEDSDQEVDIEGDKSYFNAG
Sequence of UniProt P23434 (P23434 whole entry, looked up): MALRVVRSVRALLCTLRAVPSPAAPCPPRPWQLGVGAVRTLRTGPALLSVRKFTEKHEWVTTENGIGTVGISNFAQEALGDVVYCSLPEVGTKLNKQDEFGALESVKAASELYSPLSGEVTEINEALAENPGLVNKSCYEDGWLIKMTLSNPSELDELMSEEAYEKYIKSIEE
Sequence of UniProt O15347 (O15347 whole entry, looked up): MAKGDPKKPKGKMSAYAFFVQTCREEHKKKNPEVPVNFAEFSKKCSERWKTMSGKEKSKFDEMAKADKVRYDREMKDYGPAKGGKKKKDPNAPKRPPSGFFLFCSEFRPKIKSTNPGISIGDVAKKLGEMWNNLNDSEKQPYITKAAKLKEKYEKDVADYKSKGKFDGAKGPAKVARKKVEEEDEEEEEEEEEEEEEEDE
Sequence of UniProt P63218 (P63218 whole entry, looked up): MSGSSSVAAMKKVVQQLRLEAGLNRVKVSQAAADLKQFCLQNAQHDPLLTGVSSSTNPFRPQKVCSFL
Sequence of UniProt Q92522 (Q92522 whole entry, looked up): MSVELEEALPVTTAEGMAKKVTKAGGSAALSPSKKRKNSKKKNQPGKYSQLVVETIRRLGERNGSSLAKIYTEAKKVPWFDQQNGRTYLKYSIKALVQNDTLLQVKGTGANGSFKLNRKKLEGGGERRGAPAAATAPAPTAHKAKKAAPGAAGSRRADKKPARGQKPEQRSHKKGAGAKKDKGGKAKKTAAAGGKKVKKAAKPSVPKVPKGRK

log2 fold change, inactive:
IGF2BP2 (UniProt Q9Y6M1) 0.007
GBA2 (UniProt Q9HCG7) 0.084
HADHA (UniProt P40939) 0.209
GCSH (UniProt P23434) 0.003
HEATR5B (UniProt Q9P2D3) -0.045
GBF1 (UniProt Q92538) -0.012
GOLPH3 (UniProt Q9H4A6) 0.023
GYS1 (UniProt P13807) -0.006
GNS (UniProt P15586) 0.017
FIS1 (UniProt Q9Y3D6) -0.025
HMGB3 (UniProt O15347) -0.033
HHEX (UniProt Q03014) -0.016
GSR (UniProt P00390) -0.016
GLUD2 (UniProt P49448) 0.061
FBL (UniProt P22087) 0.059
FCHO1 (UniProt O14526) 0.046
HTATIP2 isoform 3 (UniProt Q9BUP3) 0.066
GNG5 (UniProt P63218) 0.224
HDAC6 (UniProt Q9UBN7) 0.043
HNRNPUL1 (UniProt Q9BUJ2) -0.02
FHOD1 (UniProt Q9Y613) -0.005
H1FX (UniProt Q92522) -0.044
FOXK1 (UniProt P85037) 0.516
GDE1 (UniProt Q9NZC3) 0.008
